Laboratory results taken from the supplement of paper PMC6555819.

Legend:
Test in all cases: PBM binding z-score (relative to random genomic background probes); higher = stronger binding; sequences stand for … in GC…GCGATTGACAGCGTAGAATGAAGG
[1] = tested on: RARb homodimer (NR concentration 270 nM)
How it was run: (§1)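 On custom Agilent 4×180K arrays, double-stranded probes with 34-nt variable regions carried direct-repeat seeds, single-nucleotide variants, half-site ablations or random human genomic background. Ligand-free nuclear receptor dimers were applied for 1 h, and binding was read with antibodies against each partner (one per run). Binding z-scores come from regression-normalized fluorescence, with the random background probes as reference.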

[2] = tested on: RARg:RXRa (NR concentration 270 nM, RXRa partner concentration 90 nM)
How it was run: as §1

[3] = tested on: RARg homodimer (NR concentration 270 nM)
How it was run: as §1

[4] = tested on: RXRa DBDmut IVT, anti-RXR (DBD mutation: RXRa K156A/R161A, NR concentration 90 nM)
How it was run: as §1

[5] = tested on: RXRa homodimer (NR concentration 180 nM)
How it was run: as §1

[6] = tested on: THRa:RXRa (NR concentration 90 nM, RXRa partner concentration 90 nM)
How it was run: as §1

[7] = tested on: THRa homodimer (NR concentration 90 nM)
How it was run: as §1

[8] = tested on: VDR homodimer (NR concentration 270 nM)
How it was run: as §1

Row | Sequence | PBM binding z-score [1] | PBM binding z-score [2] | PBM binding z-score [3] | PBM binding z-score [4] | PBM binding z-score [5] | PBM binding z-score [6] | PBM binding z-score [7] | PBM binding z-score [8]
1 | TCTATTAGATGATTAGGGCAACCGAAACAGCGGA | 0.19 | 0.609 | 0.575 | 1.02 | 0.432 | 0.35 | -0.055 | 0.272
2 | TAGCCGAGGTCATGCGGGCCAGTATAGTGTCGGC | 4.39 | 6.21 | 5.83 | 3.81 | 6.86 | 4.36 | 2.99 | 4.62
3 | ATCGAAAGGTTGACGAGGTGAGTATACACCGTTT | 1.28 | 1.47 | 1.51 | 0.0329 | 1.65 | 2.62 | 0.747 | 0.362
4 | ACTAGTTTGTCAGCTGAGGTCACACACAATTCGG | 3.94 | 3.85 | 3.7 | 1.98 | 4.13 | 4.42 | 5.24 | 3.53
5 | ATAGGTAGGTTATCGGGTCATTCAGTTTGCGCAT | 3.33 | 3.46 | 2.72 | 1.53 | 3.29 | 3.41 | 3.2 | 4.02
6 | GCGACTGGGGCAAAGTAGGTTACCATAAGGTTGG | 1.42 | 0.662 | 0.576 | -0.138 | 0.504 | 2.09 | 0.208 | 0.042
7 | CGTCTAAGGTCAATGCTAGGTCAGTGAAAGCATT | 5.09 | 7.91 | 7.34 | 3.82 | 6.12 | 4.67 | 4.42 | 3.13
8 | CCTTACGGGTCACGAGGTTATAGTACGACGAGCG | 3.95 | 6.29 | 6 | 1.55 | 7.51 | 3.87 | 1.19 | 2.14
9 | ATCTCTAGGTCAGACTCAGTTCAGTGAAGAACGC | 3.14 | 3.81 | 4.03 | 1.47 | 1.67 | 2.94 | 2.03 | 2.32
10 | GCTGACGGGTCAAAGGTTATAGCATGAATAGAAT | 3.04 | 6.46 | 4.08 | 1.66 | 9.14 | 3.85 | -0.263 | 0.919
11 | CCTAGCAGGTCAGGGTCACTCAAGCATTTCGCTT | 4.32 | 5.02 | 5.1 | 1.94 | 5.24 | 3.71 | 1.83 | 2.32
12 | CCGATTGGGGCAGAAAGGTTACCATACCATCCGG | 2.03 | 1.61 | 1.25 | -0.405 | 1.75 | 0.945 | -0.567 | -0.225
13 | CCTATTAGTTGACCATAACGGCAACCGAAGCTCG | 1.01 | 0.618 | 0.817 | 0.595 | 0.625 | 0.388 | 0.93 | 1.08
14 | TCTAGTTGGTCAAAGGTCACACGCTCGAAATGCG | 5.31 | 7.41 | 6.67 | 1.72 | 8.75 | 4.01 | 2.09 | 2.92
15 | CGAACTAGGTTAAGGACAGTGAATCTCCGCACGC | 1.1 | 0.615 | 0.965 | 0.432 | 0.533 | 3.11 | 3.05 | -0.012
16 | GCGACTGGGACAAAGCAGGTTACCATAAGGTTGG | 0.587 | 0.308 | 0.367 | -0.523 | 0.419 | 1.59 | 0.162 | -0.161
17 | ATATGTAGGTTAAGGATCATTCAGGTTGGTTCGC | 0.849 | 0.99 | 0.991 | 0.797 | 1.42 | 1.42 | 0.728 | 1.16
18 | GCTCGGAGGACAAGGTCAGAGCCTTGTCCGTAGA | 2.82 | 3.32 | 3.39 | 0.219 | 2.81 | 2.78 | 1.01 | 0.502
19 | GCTAGTTGGTCAGTAAAAGGGCACACACCGGTCG | 2.59 | 1.6 | 1.32 | -0.382 | 0.632 | 0.395 | -0.0299 | 0.271
20 | TTACCAAGGTGAAAGGTCGTTCATGCACGCCTTG | 2.8 | 4.33 | 2.27 | 0.778 | 5.93 | 3.24 | 0.876 | 1.96
21 | TCTCGGAGGACACGAAAGGTCCGAGCTCGACATC | 0.997 | 0.805 | 1.35 | 0.605 | 0.384 | 1.62 | 0.526 | 0.0895
22 | GCTAGCAGGGCATTTGGGTCACTCAATGACGGGC | 1.89 | 1.32 | 1.26 | 0.672 | 1.16 | 2.07 | 0.291 | 0.573
23 | CCTACTGGGCCAAAAAGGTCATTGAAGCCGATAA | 4.33 | 4.98 | 4.29 | 0.615 | 5.31 | 3.08 | 0.418 | 2.58
24 | AATACAGGGTTACTAGGCCAGAGTAGGTACGAAT | 0.925 | 1.24 | 0.893 | 0.264 | 1.57 | 1.07 | 0.206 | 0.675
25 | GCTTACGGGTCAAAGTTTATAGCATGAATAGAAT | 2.72 | 5.32 | 4.39 | 3.19 | 7.06 | 2.9 | -0.354 | 2.25
26 | CGTACTAGGTCAGAACAGGACAGTGAAGGATGAT | 2.2 | 2.5 | 3.38 | 0.907 | 0.946 | 3.33 | 0.353 | 0.141
27 | TAGCATAGGTCATTGGGCCAGTATAGTACGCATC | 3.23 | 4.88 | 4.65 | 1.58 | 4.77 | 2.29 | -0.526 | 0.622
28 | CCGACTGGGGCCAAGGTTACCATACTCAGTACGA | 1.87 | 0.875 | 1.17 | 0.424 | 1.12 | 1.88 | 1.07 | 0.551
